{"source": "the supplement of paper PMC8728848", "assay_in_all_cases": "glycan array binding signal (z-score within array); higher = stronger binding", "settings_in_all_cases": "glycan notation: IUPAC condensed, linker removed", "key": {"Fuc(a1-2)Gal(b1-3)GalNAc": {"molecular_target": "Fuc(a1-2)Gal(b1-3)GalNAc", "in_short": "(§1)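 The Consortium for Functional Glycomics database supplied 3228 glycan arrays, of which those lacking an available protein sequence were dropped. The binding signal, a within-array Z-score, was averaged across arrays of the same protein sequence and across linkers. Negative scores can be read as non-binding.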"}, "[1]": {"molecular_target": "Fuc(a1-2)Gal(b1-3)GalNAc(b1-3)Gal", "in_short": "as §1"}, "[2]": {"molecular_target": "Fuc(a1-2)Gal(b1-3)GlcNAc(b1-3)Gal(b1-4)Glc", "in_short": "as §1"}, "Fuc(a1-2)Gal(b1-4)Glc": {"molecular_target": "Fuc(a1-2)Gal(b1-4)Glc", "in_short": "as §1"}, "[3]": {"molecular_target": "Fuc(a1-2)[GalNAc(a1-3)]Gal(b1-4)Glc", "in_short": "as §1"}, "Fuc(a1-3)GlcNAc": {"molecular_target": "Fuc(a1-3)GlcNAc", "in_short": "as §1"}, "[4]": {"molecular_target": "Fuc(a1-3)[Gal3S(b1-4)]Glc6S", "in_short": "as §1"}, "Gal(a1-3)Gal": {"molecular_target": "Gal(a1-3)Gal", "in_short": "as §1"}, "[5]": {"molecular_target": "Gal(a1-4)Gal(b1-4)GlcNAc(b1-2)Man(a1-3)[Gal(a1-4)Gal(b1-4)GlcNAc(b1-2)Man(a1-6)]Man(b1-4)GlcNAc(b1-4)GlcNAc", "in_short": "as §1"}, "[6]": {"molecular_target": "Gal(a1-4)Gal(b1-4)GlcNAc(b1-3)Gal(b1-4)Glc", "in_short": "as §1"}, "Gal(b1-3)GlcNAc": {"molecular_target": "Gal(b1-3)GlcNAc", "in_short": "as §1"}, "[7]": {"molecular_target": "Gal(b1-3)GlcNAc(b1-3)Gal(b1-4)Glc", "in_short": "as §1"}, "[8]": {"molecular_target": "Gal(b1-3)[Fuc(a1-4)]GlcNAc", "in_short": "as §1"}, "[9]": {"molecular_target": "Gal(b1-3)[Fuc(a1-4)]GlcNAc(b1-3)Gal(b1-4)[Fuc(a1-3)]GlcNAc", "in_short": "as §1"}, "[10]": {"molecular_target": "Gal(b1-3)[Neu5Ac(b2-6)]GalNAc", "in_short": "as §1"}, "[11]": {"molecular_target": "Gal(b1-4)GlcNAc(b1-2)Man(a1-6)[GlcNAc(b1-2)Man(a1-3)]Man(b1-4)GlcNAc(b1-4)GlcNAc", "in_short": "as §1"}, "[12]": {"molecular_target": "Gal(b1-4)GlcNAc(b1-6)Gal(b1-4)GlcNAc", "in_short": "as §1"}, "[13]": {"molecular_target": "Gal(b1-4)GlcNAc(b1-6)GalNAc", "in_short": "as §1"}, "Gal3S(b1-4)Glc": {"molecular_target": "Gal3S(b1-4)Glc", "in_short": "as §1"}, "Gal3S6S(b1-4)GlcNAc6S": {"molecular_target": "Gal3S6S(b1-4)GlcNAc6S", "in_short": "as §1"}, "Gal6S(b1-4)Glc": {"molecular_target": "Gal6S(b1-4)Glc", "in_short": "as §1"}, "[14]": {"molecular_target": "GalNAc(b1-3)Gal(a1-4)Gal(b1-4)GlcNAc", "in_short": "as §1"}, "Glc(a1-6)Glc(a1-6)Glc": {"molecular_target": "Glc(a1-6)Glc(a1-6)Glc", "in_short": "as §1"}, "Glc(b1-4)Glc": {"molecular_target": "Glc(b1-4)Glc", "in_short": "as §1"}, "[15]": {"molecular_target": "GlcNAc(b1-3)[GlcNAc(b1-4)][GlcNAc(b1-6)]GlcNAc", "in_short": "as §1"}, "Kdn(a2-3)Gal(b1-3)GalNAc": {"molecular_target": "Kdn(a2-3)Gal(b1-3)GalNAc", "in_short": "as §1"}, "[16]": {"molecular_target": "Man(a1-2)Man(a1-2)Man(a1-3)Man", "in_short": "as §1"}, "[17]": {"molecular_target": "Man(a1-3)[Man(a1-6)]Man(a1-6)[Man(a1-3)]Man(b1-4)GlcNAc(b1-4)GlcNAc", "in_short": "as §1"}, "[18]": {"molecular_target": "Neu5Ac(a2-3)Gal(b1-3)GlcNAc(b1-3)GalNAc", "in_short": "as §1"}, "[19]": {"molecular_target": "Neu5Ac(a2-3)Gal(b1-4)GlcNAc(b1-3)Gal(b1-4)GlcNAc(b1-3)Gal(b1-4)GlcNAc", "in_short": "as §1"}, "[20]": {"molecular_target": "Neu5Ac(a2-3)Gal(b1-4)GlcNAc(b1-3)Gal(b1-4)[Fuc(a1-3)]GlcNAc", "in_short": "as §1"}, "[21]": {"molecular_target": "Neu5Ac(a2-3)Gal(b1-4)[Fuc(a1-3)]GlcNAc(b1-3)GalNAc", "in_short": "as §1"}, "[22]": {"molecular_target": "Neu5Ac(a2-6)Gal(b1-4)GlcNAc(b1-2)Man(a1-3)[Gal(b1-4)GlcNAc(b1-2)Man(a1-6)]Man(b1-4)GlcNAc(b1-4)GlcNAc", "in_short": "as §1"}, "[23]": {"molecular_target": "Neu5Ac(a2-6)Gal(b1-4)GlcNAc(b1-2)Man(a1-6)[GlcNAc(b1-2)Man(a1-3)]Man(b1-4)GlcNAc(b1-4)GlcNAc", "in_short": "as §1"}, "[24]": {"molecular_target": "Neu5Ac(a2-6)GlcNAc(b1-4)GlcNAc", "in_short": "as §1"}, "[25]": {"molecular_target": "Neu5Ac9Ac(a2-6)Gal(b1-4)GlcNAc", "in_short": "as §1"}}, "note": "Only a selection was taken, and the strongest signals are over-represented in it overall.", "data": [{"binder": "SBD (Rhizopus oryzae), P07683 (protein) ASIPSSASVQLDSYNYDGSTFSGKIYVKNIAYSKKVTVVYADGSDNWNNNGNIIAASFSGPISGSNYEYWTFSASVKGIKEFYIKYEVSGKTYYDNNNSANYQVS", "values": [{"measurement": "glycan array binding signal (z-score)", "setting": "Fuc(a1-2)Gal(b1-3)GalNAc", "result": 0.019}, {"measurement": "glycan array binding signal (z-score)", "setting": "[1]", "result": 2.93}, {"measurement": "glycan array binding signal (z-score)", "setting": "[2]", "result": 2.1}, {"measurement": "glycan array binding signal (z-score)", "setting": "Fuc(a1-2)Gal(b1-4)Glc", "result": -0.623}, {"measurement": "glycan array binding signal (z-score)", "setting": "[3]", "result": -0.2}, {"measurement": "glycan array binding signal (z-score)", "setting": "Fuc(a1-3)GlcNAc", "result": 0.165}, {"measurement": "glycan array binding signal (z-score)", "setting": "[4]", "result": 0.589}, {"measurement": "glycan array binding signal (z-score)", "setting": "Gal(a1-3)Gal", "result": -0.697}, {"measurement": "glycan array binding signal (z-score)", "setting": "[5]", "result": 2.59}, {"measurement": "glycan array binding signal (z-score)", "setting": "[6]", "result": 0.2}, {"measurement": "glycan array binding signal (z-score)", "setting": "Gal(b1-3)GlcNAc", "result": 0.042}, {"measurement": "glycan array binding signal (z-score)", "setting": "[7]", "result": 2.02}, {"measurement": "glycan array binding signal (z-score)", "setting": "[8]", "result": -0.029}, {"measurement": "glycan array binding signal (z-score)", "setting": "[9]", "result": 0.121}, {"measurement": "glycan array binding signal (z-score)", "setting": "[10]", "result": -0.657}, {"measurement": "glycan array binding signal (z-score)", "setting": "[11]", "result": -0.081}, {"measurement": "glycan array binding signal (z-score)", "setting": "[12]", "result": 0.47}, {"measurement": "glycan array binding signal (z-score)", "setting": "[13]", "result": -0.13}, {"measurement": "glycan array binding signal (z-score)", "setting": "Gal3S(b1-4)Glc", "result": 0.207}, {"measurement": "glycan array binding signal (z-score)", "setting": "Gal3S6S(b1-4)GlcNAc6S", "result": 0.19}, {"measurement": "glycan array binding signal (z-score)", "setting": "Gal6S(b1-4)Glc", "result": -0.476}, {"measurement": "glycan array binding signal (z-score)", "setting": "[14]", "result": -0.155}, {"measurement": "glycan array binding signal (z-score)", "setting": "Glc(a1-6)Glc(a1-6)Glc", "result": -0.213}, {"measurement": "glycan array binding signal (z-score)", "setting": "Glc(b1-4)Glc", "result": -0.436}, {"measurement": "glycan array binding signal (z-score)", "setting": "[15]", "result": -0.005}, {"measurement": "glycan array binding signal (z-score)", "setting": "Kdn(a2-3)Gal(b1-3)GalNAc", "result": 0.62}, {"measurement": "glycan array binding signal (z-score)", "setting": "[16]", "result": 5.61}, {"measurement": "glycan array binding signal (z-score)", "setting": "[17]", "result": -0.313}, {"measurement": "glycan array binding signal (z-score)", "setting": "[18]", "result": 2}, {"measurement": "glycan array binding signal (z-score)", "setting": "[19]", "result": -0.668}, {"measurement": "glycan array binding signal (z-score)", "setting": "[20]", "result": -0.067}, {"measurement": "glycan array binding signal (z-score)", "setting": "[21]", "result": 3.37}, {"measurement": "glycan array binding signal (z-score)", "setting": "[22]", "result": -0.457}, {"measurement": "glycan array binding signal (z-score)", "setting": "[23]", "result": 0.349}, {"measurement": "glycan array binding signal (z-score)", "setting": "[24]", "result": 0.158}, {"measurement": "glycan array binding signal (z-score)", "setting": "[25]", "result": -0.195}]}]}
